Data: PubChem BioAssay (NCI)
This is part of a sample that, as a whole, favours compounds with a hit. Of some 79,000 tested, about 15% had one in any assay. Activity calls are given as the source filed them. No stated cut-off is given here; in the data, active means growth inhibition above about 70%; inactive means the rest.

Assays:
[1] = NCI Yeast Anticancer Drug Screen. Data for the rad50EPP+ strain (AID 151);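 further: 0% = growth of vehicle-treated control cultures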; settings: S. cerevisiae rad50 mutant strain, stronger effect = higher value
Method in brief: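 Exposing the rad50EPP+ strain to each compound, growth was compared with vehicle-only cultures to give inhibition.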

[2] = NCI Yeast Anticancer Drug Screen. Data for the rad50 strain (AID 155);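 further: 0% = growth of vehicle-only cultures of the same strain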; settings: S. cerevisiae rad50 strain growth inhibition, stronger effect = higher value
Method in brief: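 Vehicle-treated cultures provide the reference for the growth inhibition reported for compound-exposed, repair-deficient yeast.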

[3] = NCI Yeast Anticancer Drug Screen. Data for the mec2-1 strain (AID 157); settings: S. cerevisiae mec2-1 strain, stronger effect = higher value
Method in brief: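 Readout is yeast growth inhibition, normalised to vehicle-treated controls, in the mec2-1 strain exposed to compound.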

[4] = NCI Yeast Anticancer Drug Screen. Data for the rad14 strain (AID 159);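 further: 0% = growth of vehicle-treated control cultures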; settings: S. cerevisiae rad14 strain growth inhibition, stronger effect = higher value
Method in brief: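 Inhibition of growth is reported for a repair-deficient yeast mutant following compound treatment, calculated relative to cultures that received vehicle.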

[5] = NCI Yeast Anticancer Drug Screen. Data for the sgs1 mgt1 strain (AID 161);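 further: 0% = growth of cultures given vehicle only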; settings: S. cerevisiae sgs1 mgt1 strain, stronger effect = higher value
Method in brief: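 Growth of a repair-deficient yeast mutant was monitored after compound treatment and expressed as inhibition relative to vehicle-treated cultures.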

[6] = NCI Yeast Anticancer Drug Screen. Data for the CLN2oe strain (AID 163);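 further: 0% = growth of vehicle-only control cultures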; settings: S. cerevisiae CLN2oe strain, stronger effect = higher value
Method in brief: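 Values reflect how much compound exposure reduced yeast growth, referenced to vehicle-exposed cells. Assay organism is a strain with a defined genetic change affecting cell-cycle control.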

[7] = NCI Yeast Anticancer Drug Screen. Data for the cln2 rad14 strain (AID 165);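 further: 0% = growth equal to vehicle treated cultures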; settings: S. cerevisiae cln2 rad14 strain, stronger effect = higher value
Method in brief: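 Relative to vehicle controls, growth inhibition of compound-treated cln2 rad14 yeast was recorded.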

[8] = NCI Yeast Anticancer Drug Screen. Data for the bub3 strain (AID 167); settings: S. cerevisiae bub3 mutant strain, stronger effect = higher value
Method in brief: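 Mutant yeast screening strain plus compound; vehicle-treated cultures serve as the 0% inhibition reference.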

[9] = NCI Yeast Anticancer Drug Screen. Data for the wt2 strain (AID 169); settings: S. cerevisiae wt2 strain growth inhibition, stronger effect = higher value
Method in brief: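 Values express reduction in yeast growth under compound treatment, referenced to vehicle-treated cells.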

[10] = NCI Yeast Anticancer Drug Screen. Data for the mlh1 strain (AID 171);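 further: 0% = growth of vehicle-treated control cultures of the same strain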; settings: S. cerevisiae mlh1 strain growth inhibition, stronger effect = higher value
Method in brief: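 Steps: expose the defined-mutant yeast strain to compound; expose a parallel culture to vehicle; measure growth; express compound effect as inhibition relative to the vehicle culture.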

[11] = NCI Yeast Anticancer Drug Screen. Data for the sgs1 strain (AID 173);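 further: 0% = growth of vehicle-only control cultures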; settings: S. cerevisiae sgs1 mutant, stronger effect = higher value
Method in brief: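 Treat defined-mutant yeast with compound; measure growth; calculate inhibition relative to vehicle-treated cells.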

[12] = NCI Yeast Anticancer Drug Screen. Data for the mlh1 rad18 strain (AID 175); settings: S. cerevisiae mlh1 rad18 strain growth inhibition, stronger effect = higher value
Method in brief: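 Test agents were incubated with a yeast strain of defined genotype (DNA damage repair defect). Inhibition of growth was derived by comparison with vehicle-exposed cultures.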

[13] = NCI Yeast Anticancer Drug Screen. Data for the rad18 strain (AID 177); settings: S. cerevisiae rad18 mutant growth inhibition, stronger effect = higher value
Method in brief: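 A genetically defined yeast mutant impaired in DNA damage repair was treated with test compounds, then its growth was measured against cultures receiving vehicle alone.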

[14] = at 5.0 µM (retest, dose inferred, filed as 0.5)
[15] = at 50.0 µM (retest, dose inferred, filed as 5.0)

Measured: growth inhibition

CNc1ccc2[nH]c3ccccc3c2c1
inactive: [1]; at 1.2 µM 1% | [1]; at 3.7 µM -2% | [1]; at 11.0 µM -4% | [1]; at 33.0 µM 26% | [1]; at 100.0 µM 65% | [2]; at 1.2 µM -1% | [2]; at 3.7 µM -2% | [2]; [14] 7% | [2]; at 11.0 µM -2% | [2]; at 33.0 µM 1% | [2]; [15] 25% | [2]; at 100.0 µM 58% | [3]; at 1.2 µM -1% | [3]; at 3.7 µM 1% | [3]; [14] -1% | [3]; at 11.0 µM 0% | [3]; at 33.0 µM 1% | [3]; [15] -5% | [3]; at 50.0 µM 62.9% | [3]; at 100.0 µM 59% | [4]; at 1.2 µM -3% | [4]; at 3.7 µM -5% | [4]; at 11.0 µM -3% | [4]; at 33.0 µM 4% | [5]; [14] -11% | [5]; [15] 13% | [6]; at 1.2 µM -6% | [6]; at 3.7 µM -7% | [6]; at 11.0 µM 0% | [6]; at 33.0 µM -5% | [6]; at 100.0 µM 52% | [7]; [14] -14% | [7]; [15] 20% | [7]; at 50.0 µM 15.2% | [8]; at 1.2 µM -4% | [8]; at 3.7 µM -7% | [8]; [14] -11% | [8]; at 11.0 µM -8% | [8]; at 33.0 µM -10% | [8]; [15] -4% | [8]; at 50.0 µM 66.6% | [8]; at 100.0 µM 54% | [9]; at 1.2 µM -1% | [9]; at 3.7 µM -1% | [9]; at 11.0 µM 3% | [9]; at 33.0 µM 5% | [9]; at 100.0 µM 59% | [10]; at 1.2 µM 3% | [10]; at 3.7 µM 1% | [10]; at 11.0 µM 0% | [10]; at 33.0 µM 1% | [10]; at 100.0 µM 65% | [11]; at 1.2 µM 0% | [11]; at 3.7 µM 4% | [11]; at 11.0 µM 3% | [11]; at 33.0 µM 11% | [12]; [14] -20% | [13]; at 1.2 µM 2% | [13]; at 3.7 µM 0% | [13]; at 11.0 µM -11% | [13]; at 33.0 µM 18%
active: [2]; at 50.0 µM 90% | [4]; at 100.0 µM 80% | [5]; at 50.0 µM 80.9% | [11]; at 100.0 µM 83% | [12]; [15] 77% | [12]; at 50.0 µM 82.7% | [13]; at 100.0 µM 85%
